Out of some 5,500 compounds screened, about 2,000 (36%) were called active. Not shown: some 18% with an inconclusive outcome. Rule as the data show it: active = normalized growth mostly below about 0.91 (no sharp cut-off); inconclusive = no clear call, values can overlap the other calls; inactive = mostly above about 0.92. Some of the results follow.
Experiment: chemical genetic growth profiling, strain panel (AID 1159580);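 also: tested at 20 µM; growth read once vehicle control cultures reached saturation at 30 °C; 1 = growth at the plate median or of vehicle wells; lower values mean less growth of the strain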
Conditions: growth OD

Measured: normalized growth

COC(=O)C1[C@H]2C[C@H]3c4[nH]c5ccccc5c4CCN3C[C@@H]2CC[C@@H]1O (some centres not stated)
inactive: S. cerevisiae deletion strains, locus YJR075W, strain HOC1, active compounds read low 1.02 | S. cerevisiae deletion strains, locus YKL009W, strain mrt4, active compounds read low 0.996 | S. cerevisiae deletion strains, locus YKL068W, active compounds read low 1.01 | S. cerevisiae deletion strains, locus YKL085W, strain MDH1 (second series), active compounds read low 1.01 | S. cerevisiae deletion strains, locus YKL085W, strain MDH1, active compounds read low 1.01 | S. cerevisiae deletion strains, locus YKL160W, strain elf1, active compounds read low 0.987 | S. cerevisiae deletion strains, locus YKL190W, strain CNB1, active compounds read low 1.02 | S. cerevisiae deletion strains, locus YKR001C, strain vps1, active compounds read low 1.02 | S. cerevisiae deletion strains, locus YKR026C, strain gcn3, active compounds read low 0.971 | S. cerevisiae deletion strains, locus YKR091W, strain srl3, active compounds read low 0.985 | S. cerevisiae deletion strains, locus YLL001W, strain dnm1, active compounds read low 0.984 | S. cerevisiae deletion strains, locus YLL026W, active compounds read low 0.965 | S. cerevisiae deletion strains, locus YLL041C, strain sdh2, active compounds read low 0.974 | S. cerevisiae deletion strains, locus YLR027C, strain aat2, active compounds read low 0.988 | S. cerevisiae deletion strains, locus YLR039C, strain RIC1, active compounds read low 1.02 | S. cerevisiae deletion strains, locus YLR058C, strain SHM2, active compounds read low 1.01 | S. cerevisiae deletion strains, locus YLR102C, strain apc9, active compounds read low 1.02 | S. cerevisiae deletion strains, locus YLR113W, strain HOG1, active compounds read low 1.01 | S. cerevisiae deletion strains, locus YLR221C, strain rsa3, active compounds read low 1.01 | S. cerevisiae deletion strains, locus YLR258W, strain gsy2, active compounds read low 0.98 | S. cerevisiae deletion strains, locus YLR262C, strain YPT6 (second series), active compounds read low 0.974 | S. cerevisiae deletion strains, locus YLR262C, strain YPT6, active compounds read low 1 | S. cerevisiae deletion strains, locus YLR268W, strain sec22, active compounds read low 1.06 | S. cerevisiae deletion strains, locus YLR320W, strain mms22, active compounds read low 1.02 | S. cerevisiae deletion strains, locus YLR330W, strain CHS5, active compounds read low 1.01 | S. cerevisiae deletion strains, locus YLR342W, strain FKS1 (second series), active compounds read low 1 | S. cerevisiae deletion strains, locus YLR342W, strain FKS1, active compounds read low 0.981 | S. cerevisiae deletion strains, locus YLR357W, strain rsc2, active compounds read low 0.985 | S. cerevisiae deletion strains, locus YLR370C, strain arc18, active compounds read low 0.965 | S. cerevisiae deletion strains, locus YLR371W, strain rom2, active compounds read low 1.02 | S. cerevisiae deletion strains, locus YLR384C, strain iki3, active compounds read low 0.969 | S. cerevisiae deletion strains, locus YLR418C, strain cdc73, active compounds read low 1.02 | S. cerevisiae deletion strains, locus YML016C, strain PPZ1, active compounds read low 1.01 | S. cerevisiae deletion strains, locus YML032C, strain rad52, active compounds read low 1.03 | S. cerevisiae deletion strains, locus YML120C, strain ndi1, active compounds read low 0.966 | S. cerevisiae deletion strains, locus YML124C, strain tub3, active compounds read low 1.01 | S. cerevisiae deletion strains, locus YMR058W, strain fet3, active compounds read low 0.974 | S. cerevisiae deletion strains, locus YMR078C, strain ctf18, active compounds read low 1.01 | S. cerevisiae deletion strains, locus YMR125W, strain sto1, active compounds read low 0.981 | S. cerevisiae deletion strains, locus YMR129W, active compounds read low 0.988 | S. cerevisiae deletion strains, locus YMR205C, strain PFK2, active compounds read low 0.991 | S. cerevisiae deletion strains, locus YMR223W, strain ubp8, active compounds read low 1.01 | S. cerevisiae deletion strains, locus YMR231W, strain pep5, active compounds read low 0.978 | S. cerevisiae deletion strains, locus YMR263W, strain SAP30, active compounds read low 1.03 | S. cerevisiae deletion strains, locus YMR307W, strain GAS1, active compounds read low 0.952 | S. cerevisiae deletion strains, locus YNL067W, strain RPL9B, active compounds read low 1.03 | S. cerevisiae deletion strains, locus YNL071W, strain lat1, active compounds read low 0.976 | S. cerevisiae deletion strains, locus YNL128W, strain TEP1, active compounds read low 1.02 | S. cerevisiae deletion strains, locus YNL153C, strain GIM3, active compounds read low 1.01 | S. cerevisiae deletion strains, locus YNL183C, strain NPR1, active compounds read low 0.981 | S. cerevisiae deletion strains, locus YNL209W, strain ssb2, active compounds read low 0.959 | S. cerevisiae deletion strains, locus YNL233W, strain BNI4, active compounds read low 1.01 | S. cerevisiae deletion strains, locus YNL248C, strain rpa49, active compounds read low 0.998 | S. cerevisiae deletion strains, locus YNL250W, strain rad50, active compounds read low 1.02 | S. cerevisiae deletion strains, locus YNL271C, strain bni1, active compounds read low 1.02 | S. cerevisiae deletion strains, locus YNL298W, strain CLA4, active compounds read low 1.02 | S. cerevisiae deletion strains, locus YNL307C, strain MCK1, active compounds read low 1.02 | S. cerevisiae deletion strains, locus YNL322C, strain KRE1 (second series), active compounds read low 0.973 | S. cerevisiae deletion strains, locus YNL322C, strain KRE1, active compounds read low 1.02 | S. cerevisiae deletion strains, locus YNR049C, strain mso1, active compounds read low 0.97 | S. cerevisiae deletion strains, locus YNR052C, strain pop2, active compounds read low 1.02 | S. cerevisiae deletion strains, locus YOL006C, strain TOP1, active compounds read low 1.06 | S. cerevisiae deletion strains, locus YOL012C, strain htz1 0.74 | S. cerevisiae deletion strains, locus YOL147C, strain pex11, active compounds read low 1.02 | S. cerevisiae deletion strains, locus YOR001W, strain rrp6, active compounds read low 0.961 | S. cerevisiae deletion strains, locus YOR061W, strain CKA2, active compounds read low 1.01 | S. cerevisiae deletion strains, locus YOR069W, strain VPS5, active compounds read low 1.01 | S. cerevisiae deletion strains, locus YOR070C, strain gyp1, active compounds read low 0.983 | S. cerevisiae deletion strains, locus YOR080W, strain dia2, active compounds read low 0.934 | S. cerevisiae deletion strains, locus YOR083W, strain WHI5, active compounds read low 0.979 | S. cerevisiae deletion strains, locus YOR106W, strain vam3, active compounds read low 0.949 | S. cerevisiae deletion strains, locus YOR136W, strain idh2, active compounds read low 1.02 | S. cerevisiae deletion strains, locus YOR144C, strain elg1, active compounds read low 1.01 | S. cerevisiae deletion strains, locus YOR184W, strain ser1, active compounds read low 1.01 | S. cerevisiae deletion strains, locus YOR231W, strain MKK1, active compounds read low 1.02 | S. cerevisiae deletion strains, locus YOR265W, strain rbl2, active compounds read low 0.978 | S. cerevisiae deletion strains, locus YOR270C, strain vph1, active compounds read low 0.935 | S. cerevisiae deletion strains, locus YOR290C, strain snf2, active compounds read low 0.974 | S. cerevisiae deletion strains, locus YOR316C, strain cot1, active compounds read low 1.02 | S. cerevisiae deletion strains, locus YPL051W, strain arl3, active compounds read low 0.961 | S. cerevisiae deletion strains, locus YPL055C, strain LGE1, active compounds read low 1.02 | S. cerevisiae deletion strains, locus YPL078C, strain atp4, active compounds read low 0.963 | S. cerevisiae deletion strains, locus YPL106C, strain sse1, active compounds read low 0.906 | S. cerevisiae deletion strains, locus YPL240C, strain hsp82, active compounds read low 0.995 | S. cerevisiae deletion strains, locus YPL241C, strain CIN2, active compounds read low 1.01 | S. cerevisiae deletion strains, locus YPL256C, strain CLN2, active compounds read low 0.998 | S. cerevisiae deletion strains, locus YPR119W, strain clb2, active compounds read low 1.02 | S. cerevisiae deletion strains, locus YPR141C, strain kar3, active compounds read low 1.02 | S. cerevisiae deletion strains, locus YPR163C, strain tif3, active compounds read low 1.02 | S. cerevisiae deletion strains, locus YPR167C, strain met16, active compounds read low 1.02 | S. cerevisiae deletion strains, strain wtn01, active compounds read low 1.04 | S. cerevisiae strains, strain wild type, active compounds read low 1
